SNCA viab count = GF-AFC viability counterscreen for inhibitors of alpha-synuclein gene (SNCA) expression; HEK-293-SNCA-luc viability, GF-AFC fluorescence, 24 h; Potency, µM (series often up to 57.1 µM), hits mostly cytotoxic; actives 0.12% (n = 150,000); AID 1671193, 2021; note: nearly all actives have a fitted effect of over 30% in size
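Cytotoxicity counterscreen: after 24 h compound treatment of genome-edited SNCA-luciferase HEK-293 cells, live-cell protease substrate GF-AFC read by fluorescence after 30 min; activity scaled between DMSO (0%) and medium-only (-100%), curves Hill-fitted.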
SNCA expr inhib = Primary qHTS assay for inhibitors of alpha-synuclein gene (SNCA) expression; HEK-293 SNCA-luciferase knock-in, luminescence, 24 h; Potency, µM (top dose mostly 57.2 µM), most hits filed as inhibitors; actives 0.17% (n = 140,000); note: nearly all actives have a fitted effect of over 45% in size
KDM5B inhibitor = Primary screen for KDM5B Histone Demethylases FDH-coupled qHTS. Lysine-specific demethylase 5B (Homo sapiens), Q9UGL1. KDM5B demethylase, FDH-coupled NADH fluorescence (FDH is formaldehyde dehydrogenase). Potency, µM (top dose mostly 57.7 µM), actives largely listed as inhibitors. actives 2.6% (n = 220,000). AID 1347165, 2019; note: nearly all actives have a fitted effect of over 70% in size
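Inhibition is measured as reduced NADH fluorescence generation from FDH coupling to formaldehyde release. Truncated KDM5BΔAP at 200 nM final acts on H3K4me3 peptide (12.5 µM in substrate mix) in pH 7.5 HEPES buffer with Tween-20, 30 min, room temperature.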
IP6K1 inhibitor = Primary qHTS assay for small molecule inhibitors of Inositol hexaphosphate kinase 1 (IP6K1); activity change, % (series mostly up to about 58 µM); AID 1645851, 2021; IP6K1 kinase, ADP-Glo luminescence, 2 h; hits give low values; actives 0.81% (n = 140,000); in the data active = activity change below about -25%
Target sequence (Q92551 whole entry, looked up): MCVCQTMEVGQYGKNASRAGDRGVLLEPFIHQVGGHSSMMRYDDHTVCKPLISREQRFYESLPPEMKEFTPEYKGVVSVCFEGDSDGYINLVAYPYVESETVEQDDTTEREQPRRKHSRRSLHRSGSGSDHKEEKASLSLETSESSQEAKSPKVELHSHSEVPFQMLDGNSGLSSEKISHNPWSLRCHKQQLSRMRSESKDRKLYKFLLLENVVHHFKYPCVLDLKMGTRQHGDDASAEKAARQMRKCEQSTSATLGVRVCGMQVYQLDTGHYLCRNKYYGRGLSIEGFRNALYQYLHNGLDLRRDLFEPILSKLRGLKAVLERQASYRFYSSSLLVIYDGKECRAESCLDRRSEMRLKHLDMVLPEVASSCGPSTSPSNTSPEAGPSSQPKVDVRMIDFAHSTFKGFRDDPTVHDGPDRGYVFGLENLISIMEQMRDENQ
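ADP-Glo luminescence measures ADP made by human IP6K1 during a 2 h RT reaction with ATP/IP6 (mix at 1.3 mM/130 uM); top library doses 57.5 and 19.1 uM final.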
Large screens that a line does not name were inactive; ! = repeats disagree. The list is not random: actives were taken first. Their share in the collection is about 3%. Unless noted, calls come from the whole dose curve; as a rule, active = well fitted curve in the direction sought with a large enough effect; inconclusive = small, poorly fitted or top-dose-only effect, or another doubt; inactive = no such curve, though single readings can be large; an effect the other way counts as inactive or inconclusive.

C=CCNC(=O)c1cccc2c(C)nnn12	KDM5B inhibitor 32µM
Cc1ccsc1CN1CC(Oc2ccccc2C(=O)NCc2ccccc2)C1	SNCA viab count inconclusive, SNCA expr inhib inconclusive (no result: KDM5B inhibitor)
O=[S+]1([O-])c2cnccc2O[C@@H](COCc2ccccc2)CN1Cc1ccccc1	SNCA expr inhib inconclusive (no result: KDM5B inhibitor)
Cc1nn(Cc2ccccc2)c(C)c1[C@@H]1C=C[C@@H](NC(=O)c2ccc(F)c(Cl)c2)C1	SNCA viab count inconclusive, SNCA expr inhib inconclusive, KDM5B inhibitor 28µM
COC(=O)c1c(NC(C)=O)c2cc(NC3CCN(C(C)=O)CC3)cnc2n1CC1CCCO1 (stereo not drawn)	SNCA viab count inconclusive, KDM5B inhibitor 20µM
COc1ccccc1-c1cc(C(=O)NCc2cccnc2)nn2cccc12	none
Cn1nc(C2CCNC2)c2c(C(=O)NCc3ccc(F)cc3)cc(C3CC3)nc21 (stereo not drawn)	KDM5B inhibitor 79.4µM
CCOC(=O)c1sc(-c2ccc3c(c2)OCCO3)cc1NC(=O)c1ccco1	none (no result: SNCA viab count, SNCA expr inhib, IP6K1 inhibitor)
COc1ccc(/C=C/c2ccc3c(c2)C(=O)N2CC[C@H](NC(=O)c4cnccn4)[C@H]2C(=O)N3)cc1	KDM5B inhibitor inconclusive
CN(Cc1ccc(F)cc1)c1ccc2ncc(Nc3ccncc3)n2n1	KDM5B inhibitor inconclusive
CCOCCCNC(=O)NCC1Cn2cccc2CN1Cc1ccccc1 (stereo not drawn)	KDM5B inhibitor 28µM
COc1ccc(N2C(=O)C3(CCCCC3)C2C(=O)NCCN2CCc3ccccc3C2)cc1 (stereo not drawn)	KDM5B inhibitor 25µM
COc1cccc(-c2cc3c(=O)n(CCNC(=O)c4ccc(F)cc4)ccn3n2)c1	KDM5B inhibitor 28µM
O=C(NC1CC1)c1nc(-c2ccc(F)cc2)c2cnccn12	KDM5B inhibitor 35µM
CC(=O)N1CCCC2(C1)CN(C)c1ccc(C(=O)NCC3CC3)cc12 (stereo not drawn)	KDM5B inhibitor 28.2µM
COc1ccc(-c2ccnc3nc(CCc4ccccc4)nn23)c(F)c1	KDM5B inhibitor 28.2µM
O=S(=O)(c1cccnc1)N1CCCC2(C1)Nc1cccnc1NC2=NCc1ccccc1 (stereo not drawn)	KDM5B inhibitor 28.2µM
O=C(Cn1nc2c(cc1=O)CCCCC2)N1CC=C(c2c[nH]c3ccccc23)CC1	KDM5B inhibitor 18µM
CCc1noc(-c2cccn3c(CNC(=O)c4ccc5ccccc5n4)nnc23)n1	SNCA expr inhib inconclusive, KDM5B inhibitor 20µM
O=C(Nc1ccc(I)cc1C(F)(F)F)c1cc(Cl)ccc1Cl	none (no result: SNCA viab count, SNCA expr inhib, IP6K1 inhibitor)
COCCN1CCC2(C1)CN(C)c1ccc(C(=O)NCC3CC3)cc12 (stereo not drawn)	KDM5B inhibitor 35.5µM
Cc1ccc(-c2cc(N3CCC(CNC(=O)c4cccc(N(C)C)c4)CC3)n[nH]2)cc1	KDM5B inhibitor 28.2µM
O=C(CC1CC2CCC1C2)Nc1ccc(Br)cc1Cl (stereo not drawn)	none (no result: SNCA viab count, SNCA expr inhib, IP6K1 inhibitor)
Cc1cccnc1NC(=O)Cc1nc(-c2ccccc2)oc1C	none (no result: SNCA viab count, SNCA expr inhib, IP6K1 inhibitor)
COc1ccccc1-c1nc(C(=O)NCc2cccnc2)n2ccccc12	KDM5B inhibitor 89µM
COc1ccc(CNC(=O)C2CCCN2Cc2ccc(-c3cccc(OC)c3)cc2)cc1 (stereo not drawn)	none (no result: KDM5B inhibitor)
COc1ccccc1-c1nc(C(=O)NC(C)C)n2ccncc12	KDM5B inhibitor 40µM
COc1cc(O)c2c(c1)C1OC1C[C@H](O)[C@H](O)C(=O)/C=C\C[C@H](C)OC2=O (stereo partly drawn)	SNCA viab count 11.9µM (no result: SNCA expr inhib, KDM5B inhibitor)
COc1cccc(-c2cc3c(=O)n(CCNC(=O)c4ccc5cc[nH]c5c4)ccn3n2)c1	KDM5B inhibitor 35.5µM
Cn1cc(-c2ccc(O)c(F)c2)c2nc(COc3ccc(Cl)cc3)cn2c1=O	KDM5B inhibitor 20µM
O=C(CSc1ccc(Cl)cc1)Nc1ccccc1-c1nc(-c2ccccn2)no1	none (no result: SNCA viab count, SNCA expr inhib, IP6K1 inhibitor)
COc1ccc(-c2ccc3c(c2)C(=O)N2CC[C@H](NC(=O)COCC(=O)O)[C@H]2C(=O)N3)cc1	KDM5B inhibitor 20µM
COc1ccc(-c2noc(CN(C(=O)c3ccc(Br)o3)C3CCCCC3)n2)cc1	none (no result: SNCA viab count, SNCA expr inhib, IP6K1 inhibitor)
CCN(CC)C(=O)[C@@H](C)C1CC[C@@]2(C)Cc3sc(Nc4c(Cl)cccc4Cl)nc3[C@@H](C)[C@@H]2[C@H]1O (stereo partly drawn)	SNCA expr inhib inconclusive
COc1cccc(NC(=O)c2ccc(-c3nnc4ccc(NC(=O)C5CCC5)cn34)cc2)c1	KDM5B inhibitor 25µM
c1cc(-c2cc3c(ccn3Cc3ccncc3)c(N3CCOCC3)n2)c2[nH]ncc2c1	SNCA expr inhib inconclusive, KDM5B inhibitor 25µM
OCCC1CN(CCOc2ccc(F)cc2)CCN1CC1CCCCC1 (stereo not drawn)	none
Cc1ccc(-c2nc3cnccn3c2NCCC(=O)O)cc1	SNCA viab count inconclusive, KDM5B inhibitor 28µM
O/N=C1\CC(c2ccccc2)Oc2c(Cl)cc(Cl)cc21 (stereo not drawn)	none (no result: SNCA viab count, SNCA expr inhib, IP6K1 inhibitor)
O=C(NCCc1ccccc1)c1cc(-c2ccsc2)c2nncn2n1	none (no result: KDM5B inhibitor)
CCc1noc(-c2cccn3c(CNC(=O)c4ccccn4)nnc23)n1	KDM5B inhibitor 25.1µM
COc1cccc(-c2cc3c(=O)n(CC(O)c4ccccc4)ccn3n2)c1 (stereo not drawn)	KDM5B inhibitor 28µM

High-throughput results from PubChem BioAssay.
